Assay results: PubChem BioAssay (NCATS)
Several values for one entry are separate records, joined by “and”; a condition that tells them apart may be missing. Equal values may be shown once. Results filed as inconclusive are left out. Activity calls are given as the source filed them. Unless noted, calls come from the whole dose curve.

Tests used:
[1] = qHTS assay for small molecule agonists of retinoid X receptor alpha signaling (AID 588544); settings: HEK293T RXRa-UAS-bla, beta-lactamase reporter, 18 h; 530 nm emission;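 for activation: 0% = DMSO basal wells and 100% = reference agonist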
[2] = target: Retinoic acid receptor RXR-alpha (Homo sapiens) (UniProt P19793); experiment: as above; settings: HEK293T RXRa-UAS-bla, beta-lactamase reporter, 18 h; series mostly up to 76.7 µM
[3] = target: Thyroid hormone receptor beta (Homo sapiens) (UniProt P10828); experiment: qHTS assay for small molecule agonists of thyroid hormone receptor beta signaling (AID 588545); settings: TR-UAS-bla GripTite HEK 293, beta-lactamase ratio, agonist mode, 18 h, percent of T3 response, DMSO as zero; series mostly up to 76.7 µM
Outline: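 HEK 293 TR-UAS-bla; agonist mode; 18 hrs, 37 C; CCF4, ex 405/em 460 and 530 nm; norm. T3 10 nM = 100%, DMSO = 0%; Hill fit → EC50, efficacy.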

[4] = qHTS assay for small molecule antagonists of retinoid X receptor alpha signaling (AID 588546; active = well fitted inhibition curve with a large enough effect in the signal ratio, with a control signal flat, not every such curve was filed as active; the % refers to the signal ratio;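 note: cells stimulated with 9-cis-retinoic acid as agonist; % is set by controls: 0 for no effect and ±100 for the full control effect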); settings: HEK293T RXRa-UAS-bla, beta-lactamase ratio, antagonist mode; measured here: W530 green channel, cytotoxicity proxy
Outline: (§1)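 Beta-lactamase reporter inhibition, read as CCF4 fluorescence ratio (ex 405, em 460/530 nm) after 2 h at RT. HEK293T UAS-bla cells, 2500/well, were stimulated with 9-cis-RA at 500 or 100 nM final alongside test compound for 18 h at 37 C.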

[5] = target: Retinoic acid receptor RXR-alpha (Homo sapiens) (UniProt P19793); experiment: as above; settings: HEK293T RXRa-UAS-bla, beta-lactamase ratio, antagonist mode
Outline: as §1

[6] = target: Thyroid hormone receptor beta (Homo sapiens) (UniProt P10828); experiment: qHTS assay for small molecule antagonists of thyroid hormone receptor beta signaling (AID 588547; active = well fitted inhibition curve with a large enough effect in the signal ratio, with a control signal flat, not every such curve was filed as active; the % refers to the signal ratio;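 note: cells stimulated with 0.4 nM T3 agonist during compound exposure; % is set by controls: 0 for no effect and ±100 for the full control effect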); settings: TR-UAS-bla HEK293, beta-lactamase ratio, antagonist mode, 18 h
Outline: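 Inhibition of T3-driven (0.4nM final) beta-lactamase reporter activity was measured over 0.59 nM to 92 uM compound after 18 h at 37 C. The cells were GripTite HEK293 TR-UAS-bla in charcoal/dextran-stripped serum, with CCF4 ratio read-out and IC50 from Hill fits.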

[7] = target: Voltage-gated inwardly rectifying potassium channel KCNH2 (Homo sapiens) (UniProt Q12809); experiment: qHTS Assay for Small Molecule Inhibitors of the Human hERG Channel Activity (AID 588834; active = well fitted inhibition curve with a large enough effect;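 note: U2OS cells transduced with hERG by BacMam; top concentration of the series differs between compounds; % is set by controls: 0 for no effect and ±100 for the full control effect; lower thallium flux fluorescence means stronger hERG block; nearly all actives have a fitted effect of over 50% in size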); settings: U2OS BacMam hERG, FluxOR thallium flux fluorescence; series mostly up to 92.2 µM
Outline: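 Cells were infected with hERG-BacMam virus for 4 hrs at room temperature, grown overnight, then seeded at 2000/well. After dye loading and roughly 10 min compound treatment, thallium influx was triggered and fluorescence recorded.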

[8] = qHTS assay for small molecule agonists of the antioxidant response element (ARE) signaling pathway (AID 651741; active = well fitted activation curve with a large enough effect in the signal ratio; the % refers to the signal ratio; note: potency is the fitted concentration of half-maximal effect; for activation: % of control where 0% means no effect); settings: HepG2 ARE-bla reporter, beta-lactamase FRET ratio, 16 h; series mostly up to 96 µM
Outline: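 Beta-lactamase reporter under ARE control in HepG2 cells, 2,000 per well, was induced by 16 h compound treatment at 37 C. Read-out was fluorescence from LiveBLAzer B/G FRET substrate after 2 h at room temperature.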

[9] = qHTS assay for small molecule activators of the p53 signaling pathway (AID 651743; active = well fitted activation curve with a large enough effect in the signal ratio, not every such curve was filed as active; the % refers to the signal ratio; note: % of control where 0% means no effect); settings: HCT-116 p53RE-bla, beta-lactamase FRET ratio, 16 h; stronger effect = higher value
Outline: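 After 16 hours compound treatment at 37 C, HCT-116 cells stably expressing p53RE-driven beta-lactamase were loaded with LiveBLAzer B/G FRET substrate for 2 hours at room temperature. Fluorescence intensity served as the p53 activation read-out.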

[10] = qHTS assay for small molecule activators of the nuclear factor-kappa B (NF-kB) signaling pathway (AID 651749; active = well fitted activation curve with a large enough effect in the signal ratio; the % refers to the signal ratio; note: % of control where 0% means no effect); settings: NF-kB-bla ME-180 cells, beta-lactamase FRET ratio, 16 h; stronger effect = higher value
Outline: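 Activation measured after 16 hr compound treatment at 37C, 5% CO2, of 2,000 ME-180 cells/well stably expressing an NF-kB response element–driven beta-lactamase reporter, via FRET-disruption fluorescence.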

Chain of Retinoic acid receptor RXR-alpha (Homo sapiens) (P19793 whole entry, looked up): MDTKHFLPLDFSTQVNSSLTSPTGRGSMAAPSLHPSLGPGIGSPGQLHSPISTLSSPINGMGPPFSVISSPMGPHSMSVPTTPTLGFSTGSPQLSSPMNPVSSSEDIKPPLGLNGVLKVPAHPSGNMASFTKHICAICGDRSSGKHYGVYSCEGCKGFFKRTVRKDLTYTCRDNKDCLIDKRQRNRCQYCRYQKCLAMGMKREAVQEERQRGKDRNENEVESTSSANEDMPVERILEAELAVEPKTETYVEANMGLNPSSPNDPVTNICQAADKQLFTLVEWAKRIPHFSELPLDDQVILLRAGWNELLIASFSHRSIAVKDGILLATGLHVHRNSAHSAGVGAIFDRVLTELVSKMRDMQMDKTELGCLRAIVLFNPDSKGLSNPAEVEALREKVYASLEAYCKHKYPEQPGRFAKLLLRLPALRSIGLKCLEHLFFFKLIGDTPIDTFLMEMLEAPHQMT
Chain of Voltage-gated inwardly rectifying potassium channel KCNH2 (Homo sapiens) (Q12809 whole entry, looked up): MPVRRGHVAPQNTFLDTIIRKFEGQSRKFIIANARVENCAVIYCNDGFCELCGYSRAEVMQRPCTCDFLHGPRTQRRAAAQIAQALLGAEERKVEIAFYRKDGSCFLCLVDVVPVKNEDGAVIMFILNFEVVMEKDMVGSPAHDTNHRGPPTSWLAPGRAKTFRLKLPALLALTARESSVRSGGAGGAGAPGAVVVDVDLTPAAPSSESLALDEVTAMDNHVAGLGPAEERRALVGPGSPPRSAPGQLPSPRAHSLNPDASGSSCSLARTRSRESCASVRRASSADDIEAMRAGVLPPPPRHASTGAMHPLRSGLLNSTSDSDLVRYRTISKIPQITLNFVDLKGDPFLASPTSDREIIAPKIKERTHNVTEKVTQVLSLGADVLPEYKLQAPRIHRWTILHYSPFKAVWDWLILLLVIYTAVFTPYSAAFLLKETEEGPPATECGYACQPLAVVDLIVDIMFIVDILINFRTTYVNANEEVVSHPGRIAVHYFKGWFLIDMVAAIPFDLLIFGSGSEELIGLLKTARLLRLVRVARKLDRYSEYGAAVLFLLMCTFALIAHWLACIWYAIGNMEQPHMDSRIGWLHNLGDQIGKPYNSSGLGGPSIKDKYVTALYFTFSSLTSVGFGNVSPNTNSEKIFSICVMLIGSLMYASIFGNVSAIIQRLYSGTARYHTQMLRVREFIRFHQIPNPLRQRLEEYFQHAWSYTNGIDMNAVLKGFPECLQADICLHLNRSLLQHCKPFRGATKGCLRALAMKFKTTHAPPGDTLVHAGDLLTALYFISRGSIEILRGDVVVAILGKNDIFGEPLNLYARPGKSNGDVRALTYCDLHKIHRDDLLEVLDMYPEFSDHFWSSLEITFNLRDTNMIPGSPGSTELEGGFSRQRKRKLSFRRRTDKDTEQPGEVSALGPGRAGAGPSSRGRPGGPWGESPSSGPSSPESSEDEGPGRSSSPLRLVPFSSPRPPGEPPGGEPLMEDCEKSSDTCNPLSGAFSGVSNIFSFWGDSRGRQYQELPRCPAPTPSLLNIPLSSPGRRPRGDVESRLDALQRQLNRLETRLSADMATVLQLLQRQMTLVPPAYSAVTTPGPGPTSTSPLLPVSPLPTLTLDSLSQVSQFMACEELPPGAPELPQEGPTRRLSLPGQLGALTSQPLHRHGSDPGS
Chain of Thyroid hormone receptor beta (Homo sapiens) (P10828 whole entry, looked up): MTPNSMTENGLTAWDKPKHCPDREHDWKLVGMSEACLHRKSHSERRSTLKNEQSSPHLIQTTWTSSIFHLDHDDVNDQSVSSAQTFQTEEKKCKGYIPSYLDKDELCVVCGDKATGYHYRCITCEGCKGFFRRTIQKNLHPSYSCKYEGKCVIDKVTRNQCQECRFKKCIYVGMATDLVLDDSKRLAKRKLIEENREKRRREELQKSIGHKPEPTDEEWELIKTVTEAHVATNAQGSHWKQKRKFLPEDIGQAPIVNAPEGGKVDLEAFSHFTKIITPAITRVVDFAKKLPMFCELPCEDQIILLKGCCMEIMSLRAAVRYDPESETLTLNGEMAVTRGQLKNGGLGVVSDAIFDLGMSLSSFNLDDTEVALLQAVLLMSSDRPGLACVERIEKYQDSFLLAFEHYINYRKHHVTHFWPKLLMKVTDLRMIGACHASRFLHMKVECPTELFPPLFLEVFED

CC(C)Nc1ccccc1
max response [1]: -11%
outcome [2]: inactive
outcome [3]: inactive
max response [4]: -12.9%
max response [5]: 3.31% (inactive)
activity change % (negative = inhibition) [6]: -21.8% (inactive)
Potency [7]: inactive
Potency [8]: inactive
activation [9]: -0.311% (inactive)
activation [10]: 0.185% (inactive)

CCCCCCCCC/C=C/CC1CC(=O)OC1=O (configuration not stated)
max response [1]: -0.831%
outcome [2]: inactive
outcome [3]: inactive
max response [4]: 1.93%
max response [5]: 19.9% (inactive)
activity change % (negative = inhibition) [6]: 2.72% (inactive)
Potency [7]: inactive
activation [9]: 3.69% (inactive)

O=C(Cl)c1cccc([N+](=O)[O-])c1
max response [1]: 14.1%
outcome [2]: inactive
outcome [3]: inactive
max response [4]: 0.426%
max response [5]: 24.8% (inactive)
activity change % (negative = inhibition) [6]: 5.89% (inactive)
Potency [7]: inactive
Potency [8]: inactive
activation [10]: -0.912% (inactive)

CCCCC(CC)COCC1CO1 (configuration not stated)
max response [1]: -2.88%
outcome [2]: inactive
outcome [3]: inactive
max response [4]: 2.35%
max response [5]: 9.33% (inactive)
activity change % (negative = inhibition) [6]: 1.98% (inactive)
Potency [7]: inactive
Potency [8]: inactive
activation [10]: 0.588% (inactive)

CC(=O)Nc1ccccc1C
max response [1]: -2.35%
outcome [2]: inactive
outcome [3]: inactive
max response [4]: -11.2%
max response [5]: 2.75% (inactive)
activity change % (negative = inhibition) [6]: 4.18% (inactive)
Potency [7]: inactive
Potency [8]: inactive
activation [9]: 0.555% (inactive)
activation [10]: -0.805% (inactive)

FB(F)F
max response [1]: -9.29%
outcome [2]: inactive
outcome [3]: inactive
max response [4]: 16.6%
max response [5]: -6.25% (inactive)
activity change % (negative = inhibition) [6]: 15.2% (inactive)
Potency [7]: inactive
Potency [8]: inactive
activation [10]: 5.29% (inactive)

C=CCCC
max response [1]: -12.1%
outcome [2]: inactive
outcome [3]: inactive
max response [4]: 2.87%
max response [5]: 8.21% (inactive)
activity change % (negative = inhibition) [6]: 20.1% (inactive)
Potency [7]: inactive
activation [9]: -0.508% (inactive)

NC(=O)c1cccc([N+](=O)[O-])c1
max response [1]: 2.13%
outcome [2]: inactive
outcome [3]: inactive
max response [4]: -10.9%
max response [5]: -6.67% (inactive)
activity change % (negative = inhibition) [6]: 12.3% (inactive)
Potency [7]: inactive
activation [9]: 8.78% (inactive)

Cc1ccc(C(=O)O)cc1
max response [1]: 4.67%
outcome [2]: inactive
outcome [3]: inactive
max response [4]: -2.83%
max response [5]: -5.24% (inactive)
activity change % (negative = inhibition) [6]: 18.4% (inactive)
Potency [7]: inactive
activation [9]: -5.46% (inactive)

O=Cc1ccc(C(=O)O)cc1
max response [1]: 15.4%
outcome [2]: inactive
outcome [3]: inactive
max response [4]: -11.2%
max response [5]: 34.5% (inactive)
activity change % (negative = inhibition) [6]: 7.45% (inactive)
Potency [7]: inactive
activation [9]: -2.17% (inactive)

Oc1c(Cl)ccc(Cl)c1Cl
max response [1]: 2.14%
outcome [2]: inactive
outcome [3]: inactive
max response [4]: 1.62%
max response [5]: 17.5% (inactive)
activity change % (negative = inhibition) [6]: 13.7% (inactive)
Potency [7]: inactive
activation [9]: 1.05% (inactive)

C=CCn1c(=O)n(CC=C)c(=O)n(CC=C)c1=O
max response [1]: -13.5%
outcome [2]: inactive
outcome [3]: inactive
max response [4]: -12.4%
max response [5]: 6.59% (inactive)
activity change % (negative = inhibition) [6]: -0.231% (inactive)
Potency [7]: inactive
activation [9]: 0.0041% (inactive)

COc1ccc(N)c(OC)c1
max response [1]: -3.88%
outcome [2]: inactive
outcome [3]: inactive
max response [4]: -0.758%
max response [5]: -1.72% (inactive)
activity change % (negative = inhibition) [6]: -1.14% (inactive)
Potency [7]: inactive
activation [9]: 1.84% (inactive)

CC#N
max response [1]: 8.5%
outcome [2]: inactive
outcome [3]: inactive
max response [4]: -2.35%
max response [5]: 10.2% (inactive)
activity change % (negative = inhibition) [6]: 12.3% (inactive)
Potency [7]: inactive
activation [9]: -3.18% (inactive)

Cc1ccc2c(c1[N+](=O)[O-])C(=O)c1ccccc1C2=O
max response [1]: -1.88%
outcome [2]: inactive
outcome [3]: inactive
max response [4]: -5.46%
max response [5]: -0.36% (inactive)
activity change % (negative = inhibition) [6]: -11.5% (inactive)
Potency [7]: inactive
Potency [8]: 11.9 µM (active)
activation [9]: 7.91% (inactive)
activation [10]: -0.166% (inactive)

c1ccsc1
max response [1]: -5.29%
outcome [2]: inactive
outcome [3]: inactive
max response [4]: -0.2%
max response [5]: -6.87% (inactive)
activity change % (negative = inhibition) [6]: -13.7% (inactive)
Potency [7]: inactive
Potency [8]: inactive
activation [9]: 1.47% (inactive)
activation [10]: 0.633% (inactive)

CC(C)=CCl
max response [1]: 6.48%
outcome [2]: inactive
outcome [3]: inactive
max response [4]: -7.86%
max response [5]: 7.55% (inactive)
activity change % (negative = inhibition) [6]: -1.53% (inactive)
Potency [7]: inactive
Potency [8]: inactive
activation [9]: -2.89% (inactive)
activation [10]: 0.211% (inactive)

Nc1ccc(Cl)cc1[N+](=O)[O-]
max response [1]: -5.09%
outcome [2]: inactive
outcome [3]: inactive
max response [4]: -5.59%
max response [5]: -5.85% (inactive)
activity change % (negative = inhibition) [6]: 1.54% (inactive)
Potency [7]: inactive
activation [9]: -3.6% (inactive)

NC=O
max response [1]: 4.7%
outcome [2]: inactive
outcome [3]: inactive
max response [4]: -9.34%
max response [5]: -7.48% (inactive)
activity change % (negative = inhibition) [6]: 21.1% (inactive)
Potency [7]: inactive
Potency [8]: inactive
activation [10]: -0.435% (inactive)

CC/C=C1/OC(=O)c2ccccc21
max response [1]: 0.089%
outcome [2]: inactive
outcome [3]: inactive
max response [4]: -8.24%
max response [5]: 8.95% (inactive)
activity change % (negative = inhibition) [6]: 10.4% (inactive)
Potency [7]: inactive
Potency [8]: inactive
activation [9]: -1.64% (inactive)
activation [10]: -0.0092% (inactive)

Cc1cc(C)c(N)cc1C
max response [1]: -11.9%
outcome [2]: inactive
outcome [3]: inactive
max response [4]: 3.08%
max response [5]: 16.4% (inactive)
activity change % (negative = inhibition) [6]: -8.09% (inactive)
Potency [7]: inactive
Potency [8]: inactive
activation [10]: -0.054% (inactive)

Nc1ccc([N+](=O)[O-])c(N)c1
max response [1]: -12.6%
outcome [2]: inactive
outcome [3]: inactive
max response [4]: -1.48%
max response [5]: -8.62% (inactive)
activity change % (negative = inhibition) [6]: -0.546% (inactive)
Potency [7]: inactive
activation [9]: -5.74% (inactive)

O=c1[nH][nH]c(=O)c2cc([N+](=O)[O-])ccc12
max response [1]: -1.84%
outcome [2]: inactive
outcome [3]: inactive
max response [4]: -8.03%
max response [5]: 10.6% (inactive)
activity change % (negative = inhibition) [6]: 15.8% (inactive)
Potency [7]: inactive
Potency [8]: inactive
activation [9]: -3.95% (inactive)
activation [10]: 0.392% (inactive)

NC(=S)NNC(N)=S
max response [1]: -14.7% and -3.73%
outcome [2]: inactive
outcome [3]: inactive
max response [4]: -7.09%
max response [5]: -19.9% (inactive)
activity change % (negative = inhibition) [6]: -0.459% (inactive) and 12.6% (inactive)
Potency [7]: inactive
Potency [8]: inactive
activation [9]: 1.05% (inactive) and -1.18% (inactive)
activation [10]: -0.0609% (inactive) and -1.04% (inactive)

O=[N+]([O-])c1cccc(C(F)(F)F)c1
max response [1]: -15.5%
outcome [2]: inactive
outcome [3]: inactive
max response [4]: -3.15%
max response [5]: -2.39% (inactive)
activity change % (negative = inhibition) [6]: 8.91% (inactive)
Potency [7]: inactive
activation [9]: 2.87% (inactive)

O=C(O)c1ccccc1Cl
max response [1]: 0.58%
outcome [2]: inactive
outcome [3]: inactive
max response [4]: 6.35%
max response [5]: 2.61% (inactive)
activity change % (negative = inhibition) [6]: -4.08% (inactive)
Potency [7]: inactive
Potency [8]: inactive
activation [9]: -4.07% (inactive)
activation [10]: -0.473% (inactive)

O=Cc1ccc(CO)o1
max response [1]: -13.3%
outcome [2]: inactive
outcome [3]: inactive
max response [4]: 0.176%
max response [5]: 8.3% (inactive)
activity change % (negative = inhibition) [6]: 7.62% (inactive)
Potency [7]: inactive
activation [9]: -2.06% (inactive)

CC=C(Cl)Cl
max response [1]: -16.9%
outcome [2]: inactive
outcome [3]: inactive
max response [4]: -7.38%
max response [5]: -5.31% (inactive)
activity change % (negative = inhibition) [6]: -14.6% (inactive)
Potency [7]: inactive
activation [9]: -2.14% (inactive)
activation [10]: -0.14% (inactive)

CCCC(Cl)CCCC(Cl)CCC(Cl)CCC(Cl)CCC(Cl)CCCC(Cl)CCC (configuration not stated)
max response [1]: -10.5%
outcome [2]: inactive
outcome [3]: inactive
max response [4]: -0.455%
max response [5]: -10.6% (inactive)
activity change % (negative = inhibition) [6]: -14.9% (inactive)
Potency [7]: inactive
activation [9]: 0.55% (inactive)
activation [10]: 0.0275% (inactive)
